Most compounds without a hit are left out; they make up all but 4.1% or so of the library.
PRMT1 inh = blocks human protein arginine methyltransferase 1 | Q99873 | inhibition, % at 2.79 µM | recombinant PRMT1, activity-based probe fluorescence polarization | 1.3% of 370,000 active;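 active = inhibition above about 21% made by adding two undisclosed values, limit read from the data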
MBD2 inh = blocks human MBD2 binding to methylated DNA; Q9UBB5; TR-FRET, MBD2 binding to methylated oligonucleotide; inhibition, % at 4.4 µM; 0.31% of 370,000 active; in the data active = inhibition above about 13%
Target sequence (Q9UBB5 whole entry, looked up): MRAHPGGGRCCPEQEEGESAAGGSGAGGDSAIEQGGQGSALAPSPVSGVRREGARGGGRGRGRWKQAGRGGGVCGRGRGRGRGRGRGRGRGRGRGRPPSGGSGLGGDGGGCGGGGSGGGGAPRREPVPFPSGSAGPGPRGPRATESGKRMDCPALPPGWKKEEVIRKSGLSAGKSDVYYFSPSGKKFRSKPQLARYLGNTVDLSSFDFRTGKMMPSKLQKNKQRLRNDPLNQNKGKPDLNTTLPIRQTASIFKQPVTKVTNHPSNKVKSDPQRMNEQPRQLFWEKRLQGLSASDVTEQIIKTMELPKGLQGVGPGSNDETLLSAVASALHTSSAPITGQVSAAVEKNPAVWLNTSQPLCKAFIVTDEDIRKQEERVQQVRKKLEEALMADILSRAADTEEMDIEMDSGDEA
LEDGF integ inh = blocks HIV-1 LEDGF/p75-dependent DNA integration. TR-FRET IN-LEDGF/p75 DNA integration, Eu/Cy5. inhibition, % at 3.7 µM. 0.64% of 370,000 active. AID 743269;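 active = inhibition above the screen-wide mean plus 3 SD, cut at about 13% in these data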;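 note: signal is the Cy5 over europium emission ratio at 671 and 618 nm; 0% = plate median of compound wells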
rCAG RNA binder = molecules binding r(CAG) RNA repeats; r(CAG) RNA repeat, TO-PRO-1 dye displacement fluorescence; inhibition, % at 3 µM; 1.3% of 370,000 active; AID 651821;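 active = inhibition above the plate cutoff, the mean of all test compounds on that plate plus 3 SD, cut at about 35% in these data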;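 note: 0% = DMSO alone and 100% = 100 µM mitoxantrone as full dye displacement; higher means more dye released from RNA so lower well fluorescence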
UHRF1 binding = UHRF1 methyl-DNA binding inhibition; Q96T88; UHRF1 binding to methylated oligo, TR-FRET; inhibition, % at 4.4 µM; 0.75% of 370,000 active; AID 687016; in the data active = inhibition above about 21%;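 note: UHRF1 SRA domain binding a hemimethylated CpG hairpin DNA probe; 0% = median of test compound wells and 100% = reference inhibitor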
ABHD5-PLIN5 inh = ABHD5-PLIN5 protein interaction inhibition; Q00G26+Q8WTS1; Split G. princeps luciferase complementation, luminescence, 4 h; inhibition, % at 4 µM; 0.78% of 360,000 active; AID 602281;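 active = inhibition above the mean inhibition across every tested compound plus 3 SD, cut at about 22% in these data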;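 note: 0% = DMSO only wells and the 100% control is not disclosed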
Starred values were filed as active, the others as inactive; · = no result shown.

SMILES	PRMT1 inh	MBD2 inh	LEDGF integ inh	rCAG RNA binder	UHRF1 binding	ABHD5-PLIN5 inh
Nc1ccc(/C=C/C(=O)c2ccco2)cc1	-1	-15	-1	-3	-23	11
C[C@@H]1CCCCO[C@@H](CN(C)Cc2ccc(C(=O)O)cc2)[C@@H](C)CN([C@H](C)CO)C(=O)c2cc(NS(C)(=O)=O)ccc2O1	1	3	-3	12	6	·
Cc1nnc(-n2cccc2)s1	-3	3	1	1	-2	·
C[C@H]1Cn2cnc(C(=O)N3CCN(c4ccccc4)CC3)c2C(=O)N1	0	0	-2	6	-3	·
COc1ccc(C(=O)Oc2cc3c4c(c2)C(C)=CC(C)(C)N4C(=O)C3=O)cc1OC	1	8	0	2	3	6
CC(NC(=O)CCc1nnc(-c2ccc(-c3ccccc3)cc2)o1)c1nc2ccccc2[nH]1 (configuration not stated)	4	1	-4	5	23*	3
COc1ccc(C(CNC(=O)c2ccc(NS(=O)(=O)c3ccc4c(c3)OCCO4)cc2)N(C)C)cc1 (configuration not stated)	-4	-1	5	-1	21*	-6
CC(=O)Nc1ccc(S(=O)(=O)Nc2nc3ccccc3nc2Cl)cc1	-1	0	-3	5	-1	0
NC(=O)c1c(NC(=O)C2COc3ccccc3O2)sc2c1CCN(Cc1ccccc1)C2 (configuration not stated)	0	-5	2	-1	5	-5
CCc1nnc(NC(=O)CSc2nc3[nH]c(=O)cc(O)c3s2)s1	7	-4	1	23	-2	-2
COC(=O)[C@]12C[C@H](CC(=O)NCc3ccc(C)o3)C(=O)N(CCc3ccc(OC)c(OC)c3)C1=C[C@H](C1CCCC1)O[C@@H]2C	1	-1	-3	3	0	·
Cc1nc2sc(C(c3ccco3)N3CCN(C(c4ccccc4)c4ccccc4)CC3)c(O)n2n1 (configuration not stated)	24*	3	6	13	-3	7
CCn1nc(C)cc1C(=O)Sc1cccc(Cl)c1	8	1	-3	42*	5	3
CCN(Cc1ccccc1)S(=O)(=O)c1c(C)n(C)c(=O)n(C)c1=O	-2	-4	1	-4	-5	1
O=C(NNc1nc2cc3c(cc2s1)OCO3)c1ccc(F)cc1	23*	4	-1	8	1	7
CC1CCC/C(=C\c2ccc(O)cc2)C1=O (configuration not stated)	5	-2	1	2	1	-2
c1ccc(CNC2CCC23CCC(c2ccccc2)CC3)cc1 (configuration not stated)	-6	3	3	-1	81*	·
Brc1ccc(CN2CCCc3nc(-c4ccccc4)ccc32)cc1	-2	0	2	6	-5	·
CCN(CC)S(=O)(=O)c1ccc(C)c(NC(=O)/C=C/c2cccs2)c1	3	10	7	2	22*	-1
CCOC(=O)c1c(C)[nH]c(C)c1S(=O)(=O)NCCN1CCN(c2cc(Cl)ccc2C)CC1	-2	2	-1	7	58*	1
CCC(Sc1nc2ncnc(N)c2[nH]1)C(=O)O (configuration not stated)	4	2	0	-1	21*	-1
CC1(C)OC(=O)C2=C(CC(CCc3ccccc3)OC2c2cccc(C(F)(F)F)c2)O1 (configuration not stated)	-3	1	2	2	-1	·
Cc1n[nH]c(C)c1CCNC(=O)C1CCC(=O)N(CCc2cccc(F)c2)C1 (configuration not stated)	0	3	-2	-7	22*	10
CC(=O)c1ccc(-c2ccccc2C2=CC(=O)CC(C)(C)C2=O)cc1	2	-1	-1	3	2	·
O=C(NCc1ccccc1)[C@@H]1CCCN1C(=O)[C@H]1CCCN1C(=O)c1cc(F)cc(F)c1	-5	0	-5	-2	0	·
SMILES	PRMT1 inh	MBD2 inh	LEDGF integ inh	rCAG RNA binder	UHRF1 binding	ABHD5-PLIN5 inh
O=C(Oc1cc2oc(=O)c3c(c2cc1Cl)CCCC3)c1ccco1	2	12	1	1	24*	3
COc1ccc2nc(C)cc(SCC(=O)N/N=C/c3cccc4ccccc34)c2c1	-2	-7	-1	8	-1	-2
CCCNC(=O)c1ccc(N2CCC3(CC2)CC(c2ccccc2)=NO3)c(NC(=O)c2ccccc2)c1	-2	-3	-1	3	-1	4
O=C(Cn1c(=O)n(Cc2ccco2)c(=O)c2c3c(sc21)CCCCC3)Nc1ccccc1	24*	5	5	29	14	66*
CC1CCC2(CC1)CCN(CCCOC(=O)Nc1cccc(F)c1)C2=O (configuration not stated)	-8	5	3	-3	0	·
COCc1c(C(=O)N/N=C/c2ccc(C)o2)nnn1-c1nonc1N	4	0	0	0	25*	1
CC(C)CCn1nnnc1C(c1ccccc1)N1CCN(C)CC1 (configuration not stated)	-4	0	2	-7	-1	-3
COC(=O)c1cc(C#N)c(N2CCOCC2)nc1C	-5	4	0	-1	-2	1
C[C@@H]1CN([C@H](C)CO)C(=O)CCCn2nncc2CO[C@@H]1CN(C)C(=O)Nc1cccc2ccccc12	4	-4	-3	1	-2	14
O=C(C[n+]1cc(-c2ccc(F)cc2)n2c1CCC2)Nc1nc(-c2ccccc2)cs1	1	-2	-4	15	44*	16
CC(=O)Nc1cc(OC(C)=O)c2nonc2c1OC(C)=O	59*	19*	39*	1	15	18
C/C(=N\OCc1ccc(C#N)cc1)c1ccccc1	2	0	-4	-1	71*	6
C#CCOCCOCCOCCNc1nc(N2CCN(C(=O)CCCCCCCCCCNC(=O)[C@H]([C@@H](C)CC)n3cc(CCCCCN)nn3)CC2)nc(N2CCN(C(=O)CCCCCCCCCCNC(=O)[C@@H]([C@H](C)O)n3cc(C)nn3)CC2)n1	·	·	·	·	·	41*
NC(=S)N/N=C/c1ccc(-c2ccc([N+](=O)[O-])cc2)o1	21*	-6	-4	19	-2	-19
O=C1/C(=C/c2cccnc2)SC(=S)N1NS(=O)(=O)c1ccccc1	23*	-4	3	14	-4	-17
O=C(N[C@H](Cc1ccccc1)C(=O)N1CCN(c2ncccn2)CC1)[C@H]1O[C@@H](n2ccc(=O)[nH]c2=O)[C@H](O)[C@@H]1O	0	-1	4	-1	-2	·
Cc1ccc2nc(/C(C#N)=C/c3ccc(O)c(O)c3)[nH]c2c1	27*	-4	-1	13	-5	-2
COC(=O)CC#C[C@H](C)[C@@H](NS(=O)(=O)c1ccc(C)cc1)C1CCCCC1	-1	3	-1	7	-2	·
Cc1ccc(-c2ccc(C(=O)NCc3ccc(Cl)cc3)o2)c2ccccc12	1	1	-2	11	3	22*
Nc1nc(SCc2ccc(Br)cc2)[nH]c(=O)c1-c1ccccc1	-2	8	0	-1	29*	-5
O=C(O)c1c(C(=O)O)c(-c2ccc(Cl)c(Cl)c2)n2c1CSC2	30*	2	1	32	9	-4
